target: PUM1 PUF domain R5-ERA (Homo sapiens, UniProt Q14671 828-1176, C1007E;Q1011A); test: yeast three-hybrid, YBZ-1, SC-Leu-His + 0.5 mM 3-AT, 4 days; settings: tags: N-Gal4 AD-HA kept; label: inside an RPR1-promoter hybrid RNA with tandem MS2 sites; ssRNA
Summary of the method: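 The interaction score is the log change in how often each variant appears, from input to selection. Frequencies came from PCR-amplified, Illumina-sequenced repeat regions of Pumilio-1 PUF domain libraries grown in strain YBZ-1 (LexA–MS2 coat fusion, HIS3 reporter) alongside matching RNA elements. Input plates were SC-Leu and selection plates were SC-Leu-His + 0.5 mM 3-AT, each for four days, and the log2 calculation used a pseudocount of 1 where a variant was absent.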

Sequence	binding signal
GGCUAGAACUAGUGGAUCCCCCGGCGCCCGGCGGCUCGAGCCCGGGUAAGUGUCAAUAGUCUGCAUGCCGCCGGGCGCCAUGCCUGCAGGUCGACUCUAGAAAACAUG	0.84 log2 enrichment (interaction score)
GGCUAGAACUAGUGGAUCCCCCGGCGCCCGGCGGCUCGAGCCCGGGUAAGUGUGAAUAGUCUGCAUGCCGCCGGGCGCCAUGCCUGCAGGUCGACUCUAGAAAACAUG	2.24 log2 enrichment (interaction score)
GGCUAGAACUAGUGGAUCCCCCGGCGCCCGGCGGCUCGAGCCCGGGUAAGUGUUAAUAGUCUGCAUGCCGCCGGGCGCCAUGCCUGCAGGUCGACUCUAGAAAACAUG	1.72 log2 enrichment (interaction score)
GGCUAGAACUAGUGGAUCCCCCGGCGCCCGGCGGCUCGAGCCCGGGUAAGUGUAAAUAGUCUGCAUGCCGCCGGGCGCCAUGCCUGCAGGUCGACUCUAGAAAACAUG	3.08 log2 enrichment (interaction score)

— publication PMC8384837, “Expanding the binding specificity for RNA recognition by a PUF domain”
